This is a sample that favours compounds with a hit; in the whole collection about 21% have one here.
Pf growth 48h: Primary qHTS for delayed death inhibitors of the malarial parasite plastid, 48 hour incubation; P. falciparum luciferase growth in erythrocytes, 48 h; Potency, µM (series often up to 28.7 µM), for the others: at the top dose activity change, negative = inhibition, usual class: inhibitors; 310,000 compounds, 5.9% hits; active = well fitted inhibition curve with a large enough effect; inconclusive = small, poorly fitted or top-dose-only effect, or another doubt; inactive = no such curve, though single readings can be large or run the other way; also: potency is read from the fitted curve at half-maximal effect; % is scaled to controls: 0 for no effect and ±100 for the full control effect
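Firefly luciferase activity from engineered P. falciparum reports growth; inhibitors lower the luminescent signal. Cultures contained 2% hematocrit erythrocytes at 0.1% final parasitemia.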
Pf growth 96h: Primary qHTS for delayed death inhibitors of the malarial parasite plastid, 96 hour incubation; P. falciparum luciferase reporter growth, 96 h; Potency, µM (top dose mostly 28.7 µM), inactives show top-dose activity change, negative = inhibition, hits mostly inhibitors; 320,000 compounds, 6.9% hits; AID 504834, 2011; active = well fitted inhibition curve with a large enough effect; inconclusive = small, poorly fitted or top-dose-only effect, or another doubt; inactive = no such curve, though single readings can be large or run the other way; also: potency is read from the fitted curve at half-maximal effect; % is scaled to controls: 0 for no effect and ±100 for the full control effect
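P. falciparum expressing integrated firefly luciferase, in erythrocytes at 2% hematocrit, 0.05% parasitemia, incubated with compounds 96 h at 37 C, 5% CO2. Growth inhibition read as loss of luminescence; two-generation exposure targets delayed-death apicoplast inhibitors.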
NS1 function inh: qHTS Assay for Inhibitors of Influenza NS1 Protein Function | Potency, µM (series often up to 46.1 µM), inactives show at the top dose activity, positive = more growth | 270,000 compounds, 0.4% hits | AID 2326, 2010; also: potency is read from the fitted curve at half-maximal effect; actives are rising curves; nearly all actives have a fitted effect of over 50% in size
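Compounds were scored for reversing the slow growth caused by influenza A NS1 in S. cerevisiae, measured by optical density at 600 nm. Assay medium contained 2% galactose at pH 6.0; NS1-free yeast of the same strain were the positive control.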
SARS PLpro yeast: qHTS of Yeast-based Assay for SARS-CoV PLP; S. cerevisiae expressing SARS-CoV PLpro, growth rescue; Potency, µM (top dose mostly 32.9 µM), for inactives: at the top dose activity, positive = growth rescue, usual class: activators; 330,000 compounds, 0.19% hits; AID 485353, 2010; also: potency is read from the fitted curve at half-maximal effect; 0% is about no effect; nearly all actives have a fitted effect of over 55% in size
Shiga inhibitor: A qHTS for Small Molecule Inhibitors of Shiga Toxin | 290,000 compounds, 9.2% hits | inhibition, % at 38.7 µM | Vero cells, Shiga toxin protein synthesis inhibition reporter | AID 2315, 2010; in the data active = inhibition mostly above about 28%, no sharp cut-off; inactive = mostly below about 43%; also: 0% is about no effect
CHX counter: Cycloheximide Counterscreen for Small Molecule Inhibitors of Shiga Toxin; cell reporter, cycloheximide protein synthesis inhibition counterscreen; max response, %; 300,000 compounds, 12% hits; AID 2314, 2010; in the data active = max response mostly above about 13%, no sharp cut-off; inactive = mostly below about 14%; also: read at 38.3 µM for the half of the compounds with a filed dose; 0% is about no effect
* hit, by the source's call; i = inactive; ? = inconclusive; nt = no result given; + = active, no number; [ ] = dose if it differs, or a comment. Unless noted, calls follow the shape of the full dose curve.

SMILES | Pf growth 48h | Pf growth 96h | NS1 function inh | SARS PLpro yeast | Shiga inhibitor | CHX counter
Cc1ccccc1OCc1nc2ccccc2c(=O)n1/N=C/c1cccc([N+](=O)[O-])c1 | 80% | 99% | 5% | 10% | + | 23*
CC1=Nc2cc(C(=O)NCc3ccco3)ccc2Sc2ccc(C)cc21 | 4.1µM* | 1.9µM* | 18% | -23% | -12 | -1
COc1ccc2oc(C(=O)C3CC3)c(N)c2c1 | 90% | 16% | -10% | -5% | 131* | 43*
O=C(COC(=O)c1ccccc1O)NCc1ccccc1Cl | nt | nt | nt | -2% | nt | nt
CN(CC(=O)Nc1ccccc1Cl)C(=O)Cn1cnc2ccccc2c1=O | ? | 26% | nt | 0% | nt | nt
COC(=O)CNC(=O)C1CCN(S(=O)(=O)c2cnc[nH]2)CC1 | 11% | ? | -11% | 1% | -8 | -8
Cc1ccc(C(=O)N2CCN(S(=O)(=O)c3ccccc3[N+](=O)[O-])C2)cc1 | 20% | ? | nt | 1% | 92* | 37*
O=c1[nH]c(Cc2ccccc2Cl)nc2ccccc12 | 11% | 9.3µM* | nt | 2% | -3 | 8
CC(C)=CC(=O)Nc1ccc(Br)cc1 | 150% | -6% | -42% | -10% | 74* | 58*
Cc1ccc(C(=O)NC2CCCCC2)cc1S(=O)(=O)N1CCCC1 | -14% | ? | -20% | 2% | 40* | 35*
CCc1cccc2c1NC(=O)C2(O)N1CCCC(C)C1 (stereo not given) | ? | 92% | 0% | 2% | nt | 12
COc1ccccc1NC(=S)NC(=O)CCc1ccccc1 | 2% | -5% | -12% | 7% | 10 | 11
O=C(/C=C/c1cccc([N+](=O)[O-])c1)Nc1ccccn1 | 69% | ? | nt | 3% | 39 | 8
CCOc1ccc(C2C=C(c3ccc(C)cc3)Nc3nnnn32)cc1 (stereo not given) | 8.3µM* | 13µM* | -8% | -4% | -10 | -5
O=c1[nH]c(COc2ccc(Cl)cc2Cl)nc2ccccc12 | 104% | 151% | 1% | -2% | 41* | 38*
CCCCc1ncc(CN2CCCC(C(=O)c3ccc(SC)cc3)C2)[nH]1 (stereo not given) | 9.3µM* | 25%[5.75 µM] | 2% | -2% | -14 | -5
Cc1cccc(C)c1NC(=S)N(CCCN1CCOCC1)Cc1cccnc1 | -9% | -92% | nt | 1% | -5 | -3
CC1Cc2nc(SCC(=O)c3ccccc3)n(Cc3ccccc3)c(=O)c2S1 (stereo not given) | ? | ? | 8% | -9% | 41* | 14*
CCCOc1ccc2c(C)c(CC(=O)OC)c(=O)oc2c1 | 22% | nt | 4% | -3% | 52* | 31*
CCc1ccc2c(CN3CC=C(c4ccccc4)CC3)cc(=O)oc2c1 | ? | ? | 5% | 8% | -38 | 8
CCCCNC(=S)N1CCn2cccc2C1c1ccccc1 (stereo not given) | 4.7µM* | ? | nt | -5% | 3 | 0
C[C@H](CO)N1C[C@H](C)[C@@H](CN(C)S(C)(=O)=O)Oc2ccc(NC(=O)C3CC3)cc2C1=O | nt | nt | nt | -24% | nt | nt
CC(=O)NC1=NC(=O)/C(=C/c2cc(C)n(-c3ccc(NC(C)=O)cc3)c2C)S1 | 42% | 51% | nt | -2% | 43 | 33*
COc1ccc(NC(=O)C2CCCN(c3nccc(C)n3)C2)cc1 (stereo not given) | -12% | 10µM* | nt | 5% | 16 | -2
COc1ccc(N=Cc2c(C)[nH][nH]c2=O)cc1 | 5% | 4% | nt | 0% | 14 | 6
SMILES | Pf growth 48h | Pf growth 96h | NS1 function inh | SARS PLpro yeast | Shiga inhibitor | CHX counter
COC(=O)N(C)c1ccc(C(O)(C(=O)OC)C(F)(F)F)cc1 (stereo not given) | -14% | ? | -4% | -13% | -3 | -1
C=CCn1c(SCCOc2ccc(OC)cc2)nnc1C(C)NC(=O)c1ccc(OC)cc1 (stereo not given) | nt | 6.6µM* | 3% | 17% | 8 | 4
COc1ccc(OC)c(S(=O)(=O)Nc2ccc(O)c3ccccc23)c1 | 1.2µM* | nt | 4% | -46% | 35* | 26*
Cc1cc(NC(=O)CCC(=O)N(c2ccc(F)cc2)C(C(=O)NC2CCCC2)c2cccnc2)no1 (stereo not given) | ? | -27% | 8% | 1% | 2 | -4
COc1cc(C(CC(=O)N2CCN(c3ccccc3)CC2)c2c(OC)cc(OC)c3ccc(=O)oc23)cc(OC)c1OC (stereo not given) | 5.9µM* | 4.7µM* | ? | 4% | -2 | 1
NS(=O)(=O)OCC(Cc1ccccc1)N1C(=O)c2ccccc2C1=O (stereo not given) | 24% | -16% | 5% | 4% | -4 | -2
CCOc1ccc(-n2c(SCc3ccc([N+](=O)[O-])cc3)nnc2-c2ccccc2)cc1 | ? | 4.7µM* | 13% | -20% | -6 | -2
CC1(C)Cc2c(ccc3ccccc23)C(=O)N1 | ? | ? | -10% | -7% | 16 | 11*
COc1cc(N=Nc2c(O)c3ccccc3[nH]c2=O)c(OC)cc1N=Nc1ccccc1 | 3.3µM* | 2.3µM* | 1% | 1% | 17 | 13
COc1ccccc1N1CCN(C(=O)c2cn(Cc3ccccc3)nc2-c2cccnc2)CC1 | ? | 9.3µM* | nt | -5% | nt | nt
CN(C)[C@@H]1C(=O)C(C(=O)NCN2CCCC2)=C(O)[C@@]2(O)C(=O)C3=C(O)c4c(O)cccc4[C@@](C)(O)C3CC12 (stereo not given in full) | -4% | -6% | ? | ? | -6 | -2
CC1CN(C)CCC1OC(=O)c1ccccc1 (stereo not given) | 10% | 2.1µM* | 12% | 1% | -8 | 1
CN1CC(=O)N(C)c2ncn(Cc3ccccc3)c2C1=O | 26% | 8.3µM* | 2% | 3% | 8 | -3
CCc1nn2cc(C(=O)c3cc(C)ccc3O)cnc2c1-c1ccc(F)cc1 | 2.6µM* | 4% | -6% | 5% | -15 | -1
CC(C)=CC(=O)Oc1ccc(C(=O)N(C)c2ccccc2I)cc1 | nt | nt | nt | nt | 18 | -2
CC1=Nc2cc(C(=O)NCC3CCCO3)ccc2Sc2ccc(C)cc21 (stereo not given) | ? | -5% | -3% | 0% | -5 | -2
O=C1NC(=O)N(Cc2ccc(F)cc2)C(=O)/C1=C\C=C\c1ccco1 | -2% | -2% | -9% | -3% | 11 | -2
S=c1sc2c(N3CCOCC3)ncnc2n1-c1ccccc1 | nt | 15µM* | 8% | 16% | 36 | 19
O=C(Cc1ccccc1)N/N=C/c1cc(Br)cc(Cl)c1O | -11%[5.75 µM] | ? | nt | 1% | 2 | -1
C#CCOCCOCCOCCNc1nc(N2CCOCC2)nc(N2CCN(C(=O)[C@H](C)n3cc(CCCN=C(N)N)nn3)CC2)n1 | 19% | -23% | -26% | 7% | -11 | -3
Cn1cnnc1SCC(=O)c1c(N)n(Cc2ccccc2)c(=O)n(C)c1=O | ? | ? | nt | 0% | -4 | 10
Cc1cc(OCc2nc(-c3ccc(NC(=O)c4cccnc4)cc3)no2)ccc1Cl | ? | ? | 19% | 5% | 10 | 0
CC1CCN(C(=S)c2cn(Cc3ccccc3F)c3ccccc23)CC1 | 7.4µM* | 13µM* | -10% | 10% | 16 | 8
COc1ccc(N(CC(=O)NCCc2ccc(OC)c(OC)c2)S(=O)(=O)c2ccc(OC)c(OC)c2)cc1 | -36% | 29% | -7% | 13% | -3 | -4
O=C1C2C3C=CC(C4CC34)C2C(=O)N1Cc1ccco1 (stereo not given) | -2% | -2% | -5% | -1% | 8 | -3
